# Assay results published in the supplement of paper PMC13392028.
# In all, about 4,100 sequences were measured (“RBNS R-value (6-mer enrichment in protein-bound RNA vs input library)”: median about 0.96, highest 2% from about 2.4 on). The entries come from a sample that favours the highest values as a whole.
# Test system: PyIESI-1 RRM domain (Plasmodium yoelii PY17X_0911200 aa 795-956, GST fusion)
# Assay: RBNS R-value (6-mer enrichment in protein-bound RNA vs input library) (ratio); higher = stronger binding preference; the methods of the paper give 50 / 100 / 500 nM protein instead
# Experimental: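 RNA Bind-n-Seq: recombinant GST-tagged IESI-1 RRM domain was incubated at room temperature with a random 40-nt in vitro transcribed RNA library at 250, 500 or 1000 nM protein. Bound RNA was pulled down on glutathione beads and sequenced. R-value is the enrichment of each 6-mer in the bound RNA relative to the input library. Each 6-mer sits inside the random 40-mer context, not as an isolated oligo. Values are replicate 1 only.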
Sequence,RBNS R-value (protein concentration: 250 nM),RBNS R-value (protein concentration: 500 nM),RBNS R-value (protein concentration: 1000 nM)
CAUGCC,0.921,0.929,0.99
AUCUAA,0.647,0.67,0.637
AUUCGG,1.21,1.23,1.22
CUCUGA,1.97,1.91,1.94
GAUUUG,4.2,3.81,3.78
CGAUCC,1.19,1.22,1.26
UUGAUA,4.42,4.38,4.81
GGAUAG,0.94,0.954,0.908
AUUGAU,5.75,5.29,5.52
AUGAUC,2.74,2.71,2.97
GAGGCA,1.07,1.06,1.04
UCCGUG,1.12,1.15,1.16
GGGCAC,1.06,1.04,1.06
AAUUUG,1.6,1.54,1.6
GAUCGG,0.955,0.963,0.942
CGAUAC,1.26,1.34,1.39
AAUUAA,0.471,0.515,0.483
UCCCAA,0.972,0.967,0.987
GAUUAG,2.44,2.41,2.5
GCGGGC,1.09,1.09,1.07
UCUGAU,4.51,4.2,4.42
UGCUUU,1.1,1.15,1.18
AGGCUU,0.943,0.943,0.919
UUUGAU,6.28,5.82,6.05
AGAUUC,1.47,1.49,1.58

Sequence,RBNS R-value (protein concentration: 250 nM),RBNS R-value (protein concentration: 500 nM),RBNS R-value (protein concentration: 1000 nM)
UCCAGG,1,1,1
GCGAUC,1.09,1.12,1.13
UGUGAU,3.77,3.62,3.78
UGAUAU,3.72,3.77,4.19
GUGAAG,0.939,0.946,0.891
UCUCAA,0.805,0.835,0.84
UUGAUU,7.23,6.65,6.84
AUCUGU,0.889,0.916,0.89
GCUGAC,1.21,1.23,1.23
CAUGAU,5.84,5.36,5.72
UUGAUG,7.94,6.95,6.96
CGUGAU,3.46,3.26,3.39
GCGACC,1.08,1.08,1.09
UUAUGC,0.736,0.778,0.779
UCGAAU,0.871,0.871,0.846
CGAUUG,2.25,2.18,2.2
CGAUAA,1.27,1.33,1.41
AGGAUU,1.06,1.04,0.995
CACGAU,1.8,1.82,1.95
GGAUAC,0.904,0.919,0.891
CAAUGA,2.27,2.18,2.28
GAUUCA,2.85,2.7,2.92
GGAUCC,0.932,0.922,0.909
UAUCAG,0.589,0.619,0.59
UGCUCA,0.956,0.977,1

Sequence,RBNS R-value (protein concentration: 250 nM),RBNS R-value (protein concentration: 500 nM),RBNS R-value (protein concentration: 1000 nM)
AUACCA,0.709,0.723,0.733
AUUUGC,1.82,1.76,1.77
GUGAGA,1.03,1.06,0.984
UGUGAG,1.11,1.1,1.05
UGAUGA,9.09,7.87,7.73
AAUUUU,1.02,1.02,1.06
UUACGC,0.784,0.803,0.805
CAGUGA,1.6,1.58,1.62
GCUACG,0.896,0.915,0.905
AGCUCC,0.982,0.991,1
UGAUGC,6.04,5.5,5.71
AACCAG,0.915,0.9,0.923
ACUGAG,1.18,1.19,1.13
CGAAUG,1.41,1.37,1.35
UUGAGU,1.03,1.07,1.03
AAAUGC,0.942,0.952,0.985
GCUGAU,3.92,3.7,3.79
GGGCUU,1.01,1.02,1.01
UUUGAA,1.15,1.15,1.13
UUCUUU,0.927,0.977,1
GAUUGU,1.51,1.5,1.51
ACUGAU,4.56,4.17,4.36
ACUGAC,1.18,1.16,1.18
AUUUAC,0.935,0.952,0.963
CGCAAG,0.91,0.907,0.917

Sequence,RBNS R-value (protein concentration: 250 nM),RBNS R-value (protein concentration: 500 nM),RBNS R-value (protein concentration: 1000 nM)
GAGGAG,1.12,1.09,1.02
CUUGAU,4.89,4.7,4.93
GGUGAG,0.98,0.993,0.943
GGGUGU,0.909,0.99,0.941
CAAUCG,0.873,0.879,0.886
CCGAUG,2.44,2.4,2.5
UUGACA,1.57,1.54,1.56
AGUGUA,0.664,0.68,0.657
AGGAUG,1.22,1.18,1.18
UAGAUC,0.818,0.834,0.838
AUGAGC,1.51,1.48,1.49
GGAUGA,1.75,1.71,1.69
CAGUUC,0.829,0.84,0.843
GUGUUC,0.821,0.855,0.82
CCUGAA,1.23,1.24,1.23
ACGAUG,2.5,2.46,2.59
UAUGCC,0.797,0.84,0.861
GAAAGG,1.1,1.08,1.01
CGAUUA,1.73,1.79,1.94
UUGAUC,2.63,2.7,2.9
UAUGGG,0.863,0.942,0.916
GGAUCA,0.767,0.764,0.736
CUGAUA,3.66,3.59,3.88
AUGAAG,1.53,1.51,1.47
UGAUGU,7,6.29,6.39

Sequence,RBNS R-value (protein concentration: 250 nM),RBNS R-value (protein concentration: 500 nM),RBNS R-value (protein concentration: 1000 nM)
AUUGAC,1.45,1.46,1.49
UUGACC,1.42,1.42,1.47
AAUUCA,0.88,0.882,0.917
AGUGAC,1.01,1.04,1.02
CUCACG,0.951,0.969,0.993
ACAUUG,1.19,1.17,1.2
UUCUGC,1.19,1.21,1.22
GAUGAG,3.25,3.07,3.06
CAUUUG,1.31,1.35,1.38
GAUGAU,6.07,5.52,5.59
CCUAGC,0.86,0.888,0.886
AAUGAC,1.19,1.23,1.25
ACGAUA,1.21,1.3,1.37
GUAAGU,0.66,0.682,0.638
AACUUC,0.893,0.92,0.901
UGUGAC,1.17,1.18,1.16
CAGCGU,0.779,0.809,0.78
UAUGUA,0.585,0.616,0.581
AAUCCC,0.954,0.955,0.949
UUGUUA,0.717,0.765,0.738
GAUUUA,2.58,2.52,2.7
AUGAUA,4.79,4.63,5.14
AUGAAU,1.41,1.35,1.36
GCGAUG,2.65,2.56,2.65
AAAGCA,0.883,0.885,0.861

Sequence,RBNS R-value (protein concentration: 250 nM),RBNS R-value (protein concentration: 500 nM),RBNS R-value (protein concentration: 1000 nM)
CUUAGA,0.933,0.948,0.93
UCUGAC,1.13,1.12,1.13
GUUGAC,1.02,1.02,1.01
CGACAG,1.01,0.998,0.998
AUUUGU,1.19,1.18,1.16
AGAUGU,1.45,1.47,1.54
CUGAAC,1.05,1.06,1.05
AGUGAA,0.884,0.89,0.844
GAUAGA,1.92,1.93,2
UUUUGA,2.87,2.69,2.76
GAUGUU,2.92,2.8,2.87
AUUUAU,0.824,0.83,0.836
CAGAUG,1.85,1.83,1.93
AAUGUU,0.8,0.836,0.819
CUGAUG,6.48,5.8,5.87
CUUGAC,1.61,1.59,1.61
UAUUAC,0.487,0.514,0.489
UAUGAC,0.93,0.947,0.974
AUUAAC,0.87,0.859,0.881
AUAAAA,0.85,0.843,0.844
UUGAGA,1.31,1.32,1.31
GUCAAU,0.655,0.685,0.671
GUGAUA,2.97,2.94,3.2
UAGUGG,0.775,0.827,0.76
CGUGAA,0.949,0.925,0.895

Sequence,RBNS R-value (protein concentration: 250 nM),RBNS R-value (protein concentration: 500 nM),RBNS R-value (protein concentration: 1000 nM)
CGGAGC,1.02,1.01,1
ACACUC,1.07,1.05,1.07
GACCAG,1.1,1.11,1.09
UCGAUC,1.05,1.07,1.11
AGAUUA,1.09,1.16,1.25
CACCUG,1.72,1.67,1.73
CGCUUA,0.602,0.629,0.617
ACGCUG,1.14,1.13,1.13
AAUUAG,0.641,0.657,0.639
UAUGUG,0.924,0.971,0.978
GGUGAA,1,1.02,0.954
CGUACU,0.773,0.765,0.73
UCGAUG,2.22,2.24,2.37
CAUGUU,0.726,0.757,0.737
CUGCAU,0.892,0.929,0.917
GGGCCG,1,1.01,0.999
CCGCUA,0.743,0.757,0.758
AGUCAG,0.665,0.689,0.664
GCUGAG,1.21,1.18,1.15
UCUGGC,1.18,1.18,1.17
CGAUUC,2.08,2.12,2.24
CUGAUC,2.39,2.38,2.58
CGGAUG,1.22,1.18,1.18
CAUUGC,1.1,1.11,1.11
CAUUCG,1.01,1.05,1.07

Sequence,RBNS R-value (protein concentration: 250 nM),RBNS R-value (protein concentration: 500 nM),RBNS R-value (protein concentration: 1000 nM)
UAUGAU,4.89,4.59,4.9
AUGAUU,7.34,6.63,6.94
CUGACA,1.26,1.25,1.26
UUGAAG,1.08,1.11,1.08
GUUGAU,4.02,3.81,3.96
GAUAUG,2.3,2.32,2.43
CGUUUG,1.1,1.09,1.08
UGAUUU,7.9,7.06,7.22
UUUUGU,0.927,0.945,0.932
UAUUCU,0.707,0.731,0.734
CCGAUA,1.32,1.36,1.43
GUGAUC,1.68,1.71,1.81
AGAUAA,0.936,1,1.02
CCCUCC,1.15,1.13,1.17
GAUCUA,1.19,1.23,1.27
GUGUGA,1.5,1.51,1.48
CGUGAG,0.911,0.913,0.868
UGGAUC,0.876,0.876,0.852
GUACUA,0.638,0.638,0.595
